Drawing on PubChem BioAssay (EPA / NIEHS), this text covers AC50 and outcome for 4 molecules.

The target in test [1] is Bile acid receptor (Homo sapiens) (UniProt Q96RI1). In words: ATG_IR1_CIS: Attagene CIS-FACTORIAL HepG2 Assay for human Nuclear Receptor Subfamily 1 Group H Member 4 (NR1H4), IR1 submotif (AID 2282946). Conditions: IR1 reporter transcription, actives raise or lower the signal. In outline: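 Fluorescence of capillary-separated, HpaI-digested RT-PCR reporter products gave IR1-element mRNA induction in HepG2 cells 24 h after dosing. Endogenous transcription factors drove the cis-regulated reporters; activity was fitted bidirectionally against DMSO.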
Bile acid receptor (Homo sapiens), sequence (Q96RI1 whole entry, looked up): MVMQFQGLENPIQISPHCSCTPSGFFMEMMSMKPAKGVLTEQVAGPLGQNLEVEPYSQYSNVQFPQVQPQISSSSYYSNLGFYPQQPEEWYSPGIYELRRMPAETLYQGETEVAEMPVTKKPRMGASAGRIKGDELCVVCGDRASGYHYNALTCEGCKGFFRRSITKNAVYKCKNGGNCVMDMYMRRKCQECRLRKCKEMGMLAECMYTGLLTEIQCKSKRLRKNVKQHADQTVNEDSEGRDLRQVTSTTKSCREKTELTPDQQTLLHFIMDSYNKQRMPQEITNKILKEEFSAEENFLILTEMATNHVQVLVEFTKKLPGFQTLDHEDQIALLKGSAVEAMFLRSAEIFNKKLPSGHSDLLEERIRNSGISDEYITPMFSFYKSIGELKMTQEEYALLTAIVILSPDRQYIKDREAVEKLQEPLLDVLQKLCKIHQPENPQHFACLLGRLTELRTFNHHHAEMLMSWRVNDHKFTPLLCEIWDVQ

Test [2] is described as follows: ATG_ISRE_CIS: Attagene CIS-FACTORIAL HepG2 Assay for human Interferon Regulatory Factor 1 (IRF1) binding to an Interferon-Stimulated Response Element (ISRE) (AID 2282948). The conditions noted are these: HepG2 ISRE cis-reporter (Attagene), mRNA transcription readout; actives raise or lower the signal. In short, it runs like this:
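Signal reflects induction or loss of ISRE-linked reporter mRNA in transiently transfected HepG2 cells after a 24 h treatment, detected by fluorescent RT-PCR fragments on capillary electrophoresis and normalised to DMSO.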

Test [3] in a line: ATG_M_06_CIS: Attagene CIS-FACTORIAL HepG2 Assay for M06 Transcription Factor (Internal Marker) (AID 2282950). Conditions: HepG2 Attagene CIS-FACTORIAL M06 internal marker reporter; actives raise or lower the signal. In outline:
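HepG2 liver cells, 24 h exposure. Reporter transcripts from transfected cis-element constructs quantified by RT-PCR/capillary electrophoresis fluorescence. Bidirectional curve fit against DMSO.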

The target of test [4] is Hypoxia-inducible factor 1-alpha (Homo sapiens) (UniProt Q16665). As to the kind of experiment: ATG_HIF1a_CIS: Attagene CIS-FACTORIAL HepG2 Assay for human Hypoxia Inducible Factor 1 (HIF1A) (AID 2282951). Conditions: HepG2 Attagene cis-factorial HIF1a reporter transcription; actives raise or lower the signal. In short, it runs like this:
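Dosed 24 h, transfected HepG2 cells yielded total RNA whose reporter transcripts were RT-PCR-amplified and sized by capillary electrophoresis using fluorescent labelling; DMSO defined baseline, with gain and loss of signal both fitted.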

Test [5] addresses Hepatocyte nuclear factor 6 (Homo sapiens) (UniProt Q9UBC0). As to the kind of experiment: ATG_HNF6_CIS: Attagene CIS-FACTORIAL HepG2 Assay for human Hepatocyte Nuclear Factor 6 (HNF6) (AID 2282952). Conditions: HepG2 Attagene cis-factorial HNF6 reporter transcription; actives raise or lower the signal. In outline: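 Activity values derive from bidirectional fitting against DMSO of reporter mRNA levels, measured by capillary electrophoresis of labelled RT-PCR products from HepG2 cells exposed 24 h.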

Test [6] addresses Heat shock factor protein 1 (Homo sapiens) (UniProt Q00613). As to the kind of experiment: ATG_HSE_CIS: Attagene CIS-FACTORIAL HepG2 Assay for human Heat Shock Transcription Factor 1 (HSE) (AID 2282953). The conditions noted are these: HepG2 HSE cis-reporter, Attagene RNA transcription; actives raise or lower the signal. In outline: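 Endogenous transcription factor activity captured via cis-promoter reporter units transfected into HepG2; treatment lasted 24 h. Fluorescence intensity of reporter fragments analysed with bidirectional curve fitting, DMSO baseline.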

Test [7] is described as follows: ATG_MRE_CIS: Attagene CIS-FACTORIAL HepG2 Assay for human Metal Responsive Element (MRE) (AID 2282954). Conditions: HepG2 MRE cis-reporter transcription, Attagene multiplex; actives raise or lower the signal. In short, it runs like this:
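Measured here is mRNA induction from an MRE cis-element reporter in HepG2 after 24 h, quantified by fluorescence of labelled RT-PCR products on capillary electrophoresis; gain- and loss-of-signal fits use DMSO as baseline.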

Test [8] deals with Paired box protein Pax-6 (Homo sapiens) (UniProt P26367). As to the kind of experiment: ATG_Pax6_CIS: Attagene CIS-FACTORIAL HepG2 Assay for human Paired Box 6 (PAX6) (AID 2282956). The conditions noted are these: HepG2 CIS-FACTORIAL PAX6 reporter transcription, RNA readout; actives raise or lower the signal. In short, it runs like this: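 Values derive from bidirectional curve fitting of reporter mRNA signal relative to DMSO. HepG2 cells bearing transfected cis-regulated MRTUs were exposed for 24 h; transcripts were read by RT-PCR and capillary electrophoresis.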
Paired box protein Pax-6 (Homo sapiens), sequence (P26367 whole entry, looked up): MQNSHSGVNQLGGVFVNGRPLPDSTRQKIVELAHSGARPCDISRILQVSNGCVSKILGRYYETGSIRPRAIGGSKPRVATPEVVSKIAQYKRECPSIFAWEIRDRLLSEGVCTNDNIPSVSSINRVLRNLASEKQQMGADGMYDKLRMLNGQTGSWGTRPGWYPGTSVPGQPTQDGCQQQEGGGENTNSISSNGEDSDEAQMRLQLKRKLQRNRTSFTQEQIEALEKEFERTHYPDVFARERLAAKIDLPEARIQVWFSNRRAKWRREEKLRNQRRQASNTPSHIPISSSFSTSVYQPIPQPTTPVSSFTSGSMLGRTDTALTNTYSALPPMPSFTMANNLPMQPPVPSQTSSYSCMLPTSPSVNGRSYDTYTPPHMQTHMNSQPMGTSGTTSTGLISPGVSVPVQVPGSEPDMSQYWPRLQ

Test [9] is described as follows: ATG_PXRE_CIS: Attagene CIS-FACTORIAL HepG2 Assay for human Pregnane X Receptor Element (PXRE) (AID 2282957). The conditions noted are these: HepG2 Attagene CIS-FACTORIAL PXRE reporter, mRNA; actives raise or lower the signal. In outline: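 Fluorescent capillary electrophoresis of amplified reporter cDNA gave the signal, collected 24 h after dosing HepG2 cells that held transfected cis-element reporter constructs.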

Test [10] in a line: ATG_PPRE_CIS: Attagene CIS-FACTORIAL HepG2 Assay for human Peroxisome Proliferator-activated Response Element (PPRE) (AID 2282958). Conditions: HepG2 PPRE cis-element reporter, Attagene transcription factor profiling; actives raise or lower the signal. In short, it runs like this: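 Measured endpoint: PPRE-controlled reporter mRNA, detected by RT-PCR and capillary electrophoresis fluorescence, from transiently transfected HepG2 cells 24 h after dosing. Curves fitted in both directions using DMSO baseline.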

Test [11] can be described thus: ATG_RORE_CIS: Attagene CIS-FACTORIAL HepG2 Assay for human RAR-related Orphan Receptor Element (RORE) (AID 2282959). Conditions: HepG2 Attagene cis-factorial RORE reporter, mRNA; actives raise or lower the signal. In outline: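 Transiently transfected HepG2 reporter cells were treated 24 h. Reporter transcripts were detected by RT-PCR and capillary electrophoresis, with bidirectional fitting against DMSO.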

Test [12] can be described thus: ATG_Sox_CIS: Attagene CIS-FACTORIAL HepG2 Assay for human SRY-box transcription factor (SOX) (AID 2282960). The conditions noted are these: HepG2 Attagene cis-factorial SOX reporter, mRNA; actives raise or lower the signal. In outline:
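Gain- or loss-of-signal endpoint, fitted bidirectionally with DMSO as negative control. Based on reporter mRNA from transfected HepG2 cells harvested 24 h post-treatment and quantified via RT-PCR and capillary electrophoresis.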

Test [13] concerns the target Transcription factor Sp1 (Homo sapiens) (UniProt P08047). As to the kind of experiment: ATG_Sp1_CIS: Attagene CIS-FACTORIAL HepG2 Assay for human Specificity Protein 1 (Sp1) (AID 2282961). The conditions noted are these: HepG2 Sp1 cis-reporter transcription, actives raise or lower the signal. In outline:
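Endpoint reflects endogenous Sp1 transcriptional activity, not an exogenous fusion protein: HepG2 cells with transfected cis-regulated reporters, 24 h dosing, RT-PCR/capillary electrophoresis mRNA read-out, DMSO-normalised bidirectional fit.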

The nature of test [14]: ATG_SREBP_CIS: Attagene CIS-FACTORIAL HepG2 Assay for human Sterol Regulatory Element Binding (SREBP) (AID 2282962). Conditions: HepG2 Attagene cis-factorial SREBP reporter, mRNA; actives raise or lower the signal. In short, it runs like this:
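Values derive from bidirectional curve fitting with DMSO as baseline. The underlying measurement is reporter mRNA from cis-element-regulated units in transiently transfected HepG2, quantified by RT-PCR and capillary electrophoresis after 24 h exposure.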

Test [15] deals with Signal transducer and activator of transcription 3 (Homo sapiens) (UniProt P40763). As to the kind of experiment: ATG_STAT3_CIS: Attagene CIS-FACTORIAL HepG2 Assay for human Signal Transducer and Activator of Transcription 3 (STAT3) (AID 2282963). Conditions: HepG2, Attagene cis-factorial STAT3 reporter transcription; actives raise or lower the signal. In short, it runs like this:
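Fluorescence intensity of 6-FAM-labelled reporter fragments, separated by capillary electrophoresis after RT-PCR, gave the signal. Cells were HepG2 transfected with cis-element reporter units and treated 24 h; fitting was bidirectional relative to DMSO.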

The nature of test [16]: ATG_TA_CIS: Attagene CIS-FACTORIAL HepG2 Assay for human TA Basal Promoter (AID 2282964). Conditions: HepG2 Attagene CIS-factorial TA basal promoter reporter; actives raise or lower the signal. In outline: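 Fluorescence from labelled RT-PCR reporter fragments, separated by capillary electrophoresis, gives the signal. Cells: HepG2 transiently carrying multiple reporter units, 24 h chemical dosing. Gain or loss relative to DMSO.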

Test [17] in a line: ATG_TCF_b_cat_CIS: Attagene CIS-FACTORIAL HepG2 Assay for human T-Cell-Factor with beta-catenin (TCF/b-cat) (AID 2282965). The conditions noted are these: HepG2 TCF/beta-catenin cis-reporter transcription, actives raise or lower the signal. In short, it runs like this: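 HepG2 cells transiently transfected with cis-promoter-driven multiplexed reporter units; reporter mRNA measured 24 h after dosing by RT-PCR, FAM labelling, HpaI digestion and capillary electrophoresis. Bidirectional fitting relative to DMSO baseline.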

Test [18] is described as follows: ATG_GRE_CIS: Attagene CIS-FACTORIAL HepG2 Assay for human Glucocorticoid Response Elements (GRE) (AID 2282947). Conditions: HepG2 GRE cis-reporter, Attagene multiplex mRNA; actives raise or lower the signal. In short, it runs like this:
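Fluorescence intensity of reporter-specific cDNA fragments, separated by capillary electrophoresis, provides the signal. Constructs carry cis-regulating promoters in transiently transfected HepG2 liver cells; 24 h incubation; fitting is bidirectional against DMSO.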

Test [19] in a line: ATG_M_32_CIS: Attagene CIS-FACTORIAL HepG2 Assay for M32 Transcription Factor (Internal Marker) (AID 2282949).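 Also: background control marker of the multiplexed CIS panel rather than a real target.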 The conditions noted are these: HepG2 Attagene cis-factorial M32 reporter, mRNA; actives raise or lower the signal. In outline:
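HepG2 human liver cells transiently transfected with cis-promoter-driven multiple reporter transcription units, dosed 24 h. Reporter mRNA quantified by RT-PCR, FAM-labelled primer extension, HpaI digest and capillary electrophoresis; bidirectional fit versus DMSO baseline.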

A short description of test [20]: ATG_PBREM_CIS: Attagene CIS-FACTORIAL HepG2 Assay for human Phenobarbital-responsive Enhancer Module (PBREM) (AID 2282955). The conditions noted are these: HepG2 PBREM cis-reporter, Attagene multiplexed transcription; actives raise or lower the signal. In short, it runs like this: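 Transfected liver-derived HepG2 cells exposed 24 h; PBREM reporter transcript quantified via RT-PCR and capillary electrophoresis, with activity in either direction referenced to DMSO.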

The source made the active and inactive calls. The calls were made as follows: active = hit-call score of the fitted dose curve at least 0.9, where 1 is the maximum; inactive = score below 0.9.

Hepatocyte nuclear factor 6 (Homo sapiens), sequence (Q9UBC0 whole entry, looked up): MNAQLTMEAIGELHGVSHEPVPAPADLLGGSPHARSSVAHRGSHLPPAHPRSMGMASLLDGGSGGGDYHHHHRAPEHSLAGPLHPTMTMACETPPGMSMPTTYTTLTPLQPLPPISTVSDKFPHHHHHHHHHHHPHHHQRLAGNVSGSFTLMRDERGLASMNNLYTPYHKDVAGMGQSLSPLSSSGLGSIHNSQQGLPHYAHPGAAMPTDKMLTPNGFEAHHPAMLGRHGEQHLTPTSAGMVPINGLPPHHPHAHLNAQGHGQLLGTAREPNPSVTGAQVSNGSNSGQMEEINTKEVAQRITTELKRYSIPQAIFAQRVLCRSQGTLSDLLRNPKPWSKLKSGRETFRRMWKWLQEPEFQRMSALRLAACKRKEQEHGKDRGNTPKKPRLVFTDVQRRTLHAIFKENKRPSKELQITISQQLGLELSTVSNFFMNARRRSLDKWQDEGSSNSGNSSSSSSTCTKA
Hypoxia-inducible factor 1-alpha (Homo sapiens), sequence (Q16665 whole entry, looked up): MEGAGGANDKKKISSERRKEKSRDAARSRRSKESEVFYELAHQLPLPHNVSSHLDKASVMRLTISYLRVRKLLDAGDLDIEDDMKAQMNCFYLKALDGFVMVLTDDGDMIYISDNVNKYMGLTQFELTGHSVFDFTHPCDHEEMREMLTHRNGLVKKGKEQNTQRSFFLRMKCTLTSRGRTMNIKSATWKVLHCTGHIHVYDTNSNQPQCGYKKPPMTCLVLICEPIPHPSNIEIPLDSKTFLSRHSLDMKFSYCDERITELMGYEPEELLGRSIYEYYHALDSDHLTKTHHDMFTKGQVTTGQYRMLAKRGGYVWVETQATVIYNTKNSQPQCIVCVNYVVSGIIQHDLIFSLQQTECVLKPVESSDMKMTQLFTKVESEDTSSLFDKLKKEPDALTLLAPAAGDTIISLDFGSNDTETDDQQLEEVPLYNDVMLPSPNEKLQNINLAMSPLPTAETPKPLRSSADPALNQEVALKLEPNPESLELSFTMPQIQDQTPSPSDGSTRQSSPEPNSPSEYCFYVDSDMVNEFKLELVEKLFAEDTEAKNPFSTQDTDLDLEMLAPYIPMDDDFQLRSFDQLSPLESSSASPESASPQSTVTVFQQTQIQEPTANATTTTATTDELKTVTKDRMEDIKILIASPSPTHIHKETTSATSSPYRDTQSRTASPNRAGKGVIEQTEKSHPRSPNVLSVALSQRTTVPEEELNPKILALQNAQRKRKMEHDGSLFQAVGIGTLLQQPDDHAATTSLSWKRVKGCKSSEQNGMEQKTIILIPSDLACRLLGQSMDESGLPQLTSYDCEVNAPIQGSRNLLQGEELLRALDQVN
Heat shock factor protein 1 (Homo sapiens), sequence (Q00613 whole entry, looked up, the tested form may be a part): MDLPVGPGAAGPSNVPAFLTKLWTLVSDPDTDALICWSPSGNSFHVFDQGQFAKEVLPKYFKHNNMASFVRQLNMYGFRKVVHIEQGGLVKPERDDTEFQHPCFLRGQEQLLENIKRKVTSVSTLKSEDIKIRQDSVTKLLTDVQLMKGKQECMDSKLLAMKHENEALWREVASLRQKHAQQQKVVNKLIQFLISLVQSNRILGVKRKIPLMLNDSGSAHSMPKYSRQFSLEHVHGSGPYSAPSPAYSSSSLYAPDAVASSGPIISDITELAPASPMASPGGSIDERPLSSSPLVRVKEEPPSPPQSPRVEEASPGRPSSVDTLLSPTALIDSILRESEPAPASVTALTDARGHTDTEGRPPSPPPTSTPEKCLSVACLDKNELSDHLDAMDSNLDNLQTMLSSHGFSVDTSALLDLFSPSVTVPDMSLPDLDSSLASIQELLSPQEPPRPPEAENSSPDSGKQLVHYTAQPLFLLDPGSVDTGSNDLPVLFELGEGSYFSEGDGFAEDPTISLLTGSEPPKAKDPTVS
Transcription factor Sp1 (Homo sapiens), sequence (P08047 whole entry, looked up, the tested form may be a part): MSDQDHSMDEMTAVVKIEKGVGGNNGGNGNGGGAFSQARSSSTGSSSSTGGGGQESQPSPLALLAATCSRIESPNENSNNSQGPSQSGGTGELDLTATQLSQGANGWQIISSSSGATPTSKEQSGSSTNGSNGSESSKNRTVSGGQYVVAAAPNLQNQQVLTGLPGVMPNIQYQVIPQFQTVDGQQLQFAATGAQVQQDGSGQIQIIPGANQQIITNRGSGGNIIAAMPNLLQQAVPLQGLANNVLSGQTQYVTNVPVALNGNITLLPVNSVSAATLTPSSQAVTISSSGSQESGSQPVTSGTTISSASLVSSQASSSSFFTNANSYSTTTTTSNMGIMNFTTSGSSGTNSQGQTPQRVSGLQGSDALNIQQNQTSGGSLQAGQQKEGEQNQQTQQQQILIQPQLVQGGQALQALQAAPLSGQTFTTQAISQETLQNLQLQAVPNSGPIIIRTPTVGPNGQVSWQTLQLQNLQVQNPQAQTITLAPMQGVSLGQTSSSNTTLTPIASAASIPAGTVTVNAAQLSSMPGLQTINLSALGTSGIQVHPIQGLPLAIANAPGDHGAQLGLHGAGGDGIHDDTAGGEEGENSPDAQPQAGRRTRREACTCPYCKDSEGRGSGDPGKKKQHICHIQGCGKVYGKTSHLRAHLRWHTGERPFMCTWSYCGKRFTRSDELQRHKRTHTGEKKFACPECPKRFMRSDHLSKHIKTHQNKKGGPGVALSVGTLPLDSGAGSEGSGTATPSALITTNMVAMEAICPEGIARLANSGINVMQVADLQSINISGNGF
Signal transducer and activator of transcription 3 (Homo sapiens), sequence (P40763 whole entry, looked up, the tested form may be a part): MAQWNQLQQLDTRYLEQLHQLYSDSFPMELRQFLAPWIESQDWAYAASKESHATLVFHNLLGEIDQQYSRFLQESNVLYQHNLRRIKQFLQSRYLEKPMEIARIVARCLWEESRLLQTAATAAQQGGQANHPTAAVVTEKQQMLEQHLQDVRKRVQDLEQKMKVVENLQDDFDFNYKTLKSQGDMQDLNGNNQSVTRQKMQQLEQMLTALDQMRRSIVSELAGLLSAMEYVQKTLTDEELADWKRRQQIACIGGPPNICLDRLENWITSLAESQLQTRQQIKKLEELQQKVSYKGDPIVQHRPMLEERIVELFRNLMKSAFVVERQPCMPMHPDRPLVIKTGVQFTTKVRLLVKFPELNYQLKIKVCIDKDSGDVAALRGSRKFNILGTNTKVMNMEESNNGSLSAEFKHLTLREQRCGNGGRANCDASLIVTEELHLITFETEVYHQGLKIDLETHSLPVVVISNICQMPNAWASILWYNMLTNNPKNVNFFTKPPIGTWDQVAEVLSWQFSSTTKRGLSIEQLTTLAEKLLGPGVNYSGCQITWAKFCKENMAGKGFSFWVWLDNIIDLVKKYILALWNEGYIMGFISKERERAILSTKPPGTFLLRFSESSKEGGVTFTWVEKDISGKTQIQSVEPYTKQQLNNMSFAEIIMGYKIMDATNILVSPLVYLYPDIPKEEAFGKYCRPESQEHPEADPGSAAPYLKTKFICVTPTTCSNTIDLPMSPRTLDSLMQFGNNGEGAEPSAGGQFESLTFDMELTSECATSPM

For `CCOC(=O)C(C#N)=C(c1ccccc1)c1ccccc1`, the AC50 – broadly, the concentration at which the activity in the assay is half-maximal – in test [1] was 100 µM (active); in test [4] it was 19.8 µM (active); in test [6] it was 149 µM (active); in [7], 86.9 µM (active); in test [8] it was 35.1 µM (active); in test [9], 1.39 µM (active). In addition, the AC50 was 154 µM (active) in test [10]; 17.4 µM (active) in [11]; 33.3 µM (active) in test [14]; 23.5 µM (active) in test [16]; 26 µM (active) in test [17]. Besides, the molecule was called inactive in [2], in test [3], in [5], in [12], in test [13] and in test [15].
Regarding `C=C[Si]1(C)O[Si](C)(C=C)O[Si](C)(C=C)O[Si](C)(C=C)O1` (stereo not given), the outcome in test [18], in [2], in test [19], in test [3], in test [4] and in test [5] was inactive. The outcome in test [6], in [7], in [20], in test [8], in [10] and in test [11] was inactive. For the same molecule, the call in [12], in [13], in test [14], in test [15] and in [17] was inactive. The AC50 in test [9] was 2.51 µM (active).
As for `Cc1c(C2(c3cc(Br)c(O)c(Br)c3C)OS(=O)(=O)c3ccccc32)cc(Br)c(O)c1Br`, the molecule was classed as inactive in [1], in test [2], in test [4], in test [5], in test [6] and in test [7]. Besides, the outcome in test [20], in test [8], in [10], in test [12], in test [13] and in test [14] was inactive. Also, the molecule was classed as inactive in test [15], in [16] and in test [17]. Besides, the AC50 in [9] was 11 µM (active).
Regarding `O=C1OC(=O)c2c(Br)c(Br)c(Br)c(Br)c21`, the outcome in test [18], in test [2], in [19], in test [3], in test [4] and in [5] was inactive. For the same molecule, the outcome in [6], in test [7], in [20], in [8], in test [9] and in test [10] was inactive. Besides, the molecule was classed as inactive in test [11], in test [12], in test [13], in test [14], in [15] and in [16]. Further, in test [17], the molecule was called inactive.
